From PubChem
Hits are enriched below; roughly 19% of the tested compounds scored in any of these assays.
HT1080NT lethal: kills 2HG-producing HT-1080-NT fibrosarcoma cells; HT-1080-NT fibrosarcoma viability, CellTiter-Glo ATP luminescence, 48 h; Potency, µM (doses to about 46.1 µM), for inactives: top-dose activity, negative = less viability, most hits filed as cytotoxic; 1.6% of 360,000 active; AID 686970;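 also: NT is the 2HG producing partner of a matched IDH1 knockdown line; 0% = DMSO-treated cells and -100% = media-only wells without cells; nearly all actives have a fitted effect of over 55% in size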
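HT-1080-NT fibrosarcoma cells (2HG-overproducing), 750 cells/well in RPMI with 5% FBS, dosed after 2 h and incubated 48 h at 37C. CellTiter-Glo luminescence normalized to DMSO and no-cell wells; concentration-response curves fitted and classed.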
DT40 TDP1 no CPT: qHTS for Inhibitors of human tyrosyl-DNA phosphodiesterase 1 (TDP1): qHTS in cells in absence of CPT. DT40 Tdp1-/- hTDP1 cells, no CPT, ATP luminescence, 48 h. Potency, µM (highest dose often 46.2 µM), for inactives: top-dose activity change, negative = growth inhibition, usual class: inhibitors. 15% of 420,000 active; also: nearly all actives have a fitted effect of over 55% in size
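Cells were dispensed at 400 per well, compounds added by pin tool, plates incubated ≥48 hr at 37 °C, then CellTiter-Glo added for 30 min at room temperature before luminescence reading. Line: DT40 Tdp1-/- complemented with hTDP1; camptothecin omitted.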
KB-V1 MDR tox: KB-V1 MDR subline cytotoxicity; KB-V1 MDR cells viability, CellTiter-Glo, 72 h; Potency, µM (doses to about 46.1 µM), most hits filed as cytotoxic; 3.4% of 400,000 active; also: nearly all actives have a fitted effect of over 60% in size
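KB-V1 MDR subline cells in DMEM (phenol-red free, 10% FBS) exposed to compounds in qHTS concentration series for 72 h at 37 degrees C. Viability read by CellTiter-Glo luminescence; concentration-effect curves fitted after normalization and correction.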
DT40 TDP1 CPT: DT40-hTDP1 cell growth loss with CPT. 12% of 420,000 active. chicken DT40 Tdp1-/-;hTDP1 cells + 20 nM CPT, ATP luminescence, 48 h. Potency, µM (series often up to 46.2 µM), without a hit: top-dose activity change, negative = growth inhibition, actives largely listed as inhibitors; also: nearly all actives have a fitted effect of over 55% in size
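Chicken DT40 Tdp1-/- cells complemented with human TDP1, 400 cells/well, exposed to compounds plus 20 nM camptothecin for at least 48 h at 37 C; viability read as ATP content by CellTiter-Glo luminescence.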
HT1080 IDH1KD tx: HT-1080 IDH1 knockdown cell toxicity (counter line). 2% of 360,000 active. Potency, µM (doses to about 46.1 µM), for the others: at the top dose activity, negative = toxicity, hits mostly cytotoxic. HT-1080 IDH1 knockdown viability, ATP luminescence, 48 h. AID 686971;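 also: 0% = DMSO wells and -100% = cell-free medium wells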
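Using the IDH1-knockdown HT-1080 line run in the same batch and compound series as the NT line, viability after 48 h at 37 °C was determined by CellTiter-Glo luminescence and expressed as % activity.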
KB-3-1 cytotox: KB-3-1 parental cell cytotoxicity; KB-3-1 viability, CellTiter-Glo ATP luminescence, 72 h; Potency, µM (highest dose often 46.1 µM), actives largely listed as cytotoxic; 1.4% of 400,000 active; AID 1347075; also: nearly all actives have a fitted effect of over 60% in size
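Viability of parental KB-3-1 cells, measured by CellTiter-Glo luminescence, followed a 72 h incubation at 37 °C with pinned compounds in phenol-red-free DMEM containing 10% FBS.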
* = called active by the depositor; i = inactive; ? = inconclusive; nt = no result shown; ! = not active in a repeat; [ ] = another dose, or the depositor's remark. Calls follow the shape of the dose curve; as a rule, active = well fitted curve in the direction sought with a large enough effect; inconclusive = small, poorly fitted or top-dose-only effect, or another doubt; inactive = no such curve, though single readings can be large; an effect the other way counts as inactive or inconclusive. Unless noted, % is scaled to controls: 0 for no effect and ±100 for the full control effect; potency is read from the fitted curve at half-maximal effect.

SMILES | HT1080NT lethal | DT40 TDP1 no CPT | KB-V1 MDR tox | DT40 TDP1 CPT | HT1080 IDH1KD tx | KB-3-1 cytotox
O=C(O)c1ccc(N/N=C/c2ccc3nccnc3c2)cc1 | ? | 12µM* | i | 12µM* | ? | ?
Cc1noc(C)c1-c1ccc(C(=O)NCC2CC2)c2occc12 | 0% | ? | ? | ? | 0% | i
N#Cc1ccsc1NC(=O)CCc1ccccc1 | ? | 21µM* | ? | ? | ? | ?
CSCCC(NC(=O)c1ccco1)C(=O)N1CCN(Cc2ccccc2)CC1 (configuration not stated) | 9% | -18% | i | 1% | 13% | i
COc1ccccc1OCCNC(=O)c1ccc(C)c(S(=O)(=O)N2CCOCC2)c1 | 0% | ? | i | ? | 2% | i
COc1ccc(NC(=O)Nc2ccccc2SC)cc1 | -21% | -26% | i | ? | -18% | i
C=CCN(CC=C)CCOc1cccc(Oc2ccccc2)c1 | -3% | ? | i | ? | -6% | i
O=C(Cn1c(=O)n2nc(-c3cccc(F)c3)nc2c2ccccc21)N1CCN(c2ccc(F)cc2)CC1 | nt | -18% | i | 1% | nt | i
CCOC(=O)C(C)Sc1ccc2nnc(-c3ccc(F)cc3)n2n1 (configuration not stated) | 18% | ? | 15µM*! | ? | 9% | ?
O=C(N/N=C1\CCc2ccccc21)c1ccncc1 | -9% | -30% | i | 3% | -9% | i
Cc1cc(C=O)c(C)c2c1[nH]c1ccccc12 | -2% | 21µM* | ? | ? | -18% | i
NC1=NC(=O)C(Cc2cc(Cl)ccc2Cl)S1 (configuration not stated) | -7% | -6% | i | 0% | -10% | i
CCOCCN1CCN(c2c(CC)c(C)nc3cc(-c4cc(OC)cc(OC)c4)nn23)CC1 | ? | 15µM* | i | 21µM* | -26% | i
Nc1cc(S(=O)(=O)Nc2ccccc2Cl)ccc1N1CCCCC1 | -7% | 9.2µM* | ? | 15µM* | -6% | i
O=C(Oc1cccc2cccnc12)c1ccc(N2C(=O)C3C4CCC(C4)C3C2=O)cc1 (configuration not stated) | 16µM* | 1µM* | i | 0.52µM* | 13µM* | i
Cc1cc(-n2c(SCc3ccccc3F)nc3[nH]ncc3c2=O)ccc1Cl | nt | 16µM* | nt | ? | nt | nt
CCc1ccc(S(=O)(=O)c2nnn3c2nc(N(CC)Cc2ccccc2)c2cc(Cl)ccc23)cc1 | nt | 16µM* | i | 9.2µM* | nt | i
Cn1ncc(C(=O)N=S(C)(=O)c2ccccc2)c1[N+](=O)[O-] (configuration not stated) | 0% | -3% | i | -12% | 9% | i
COc1ccccc1NC(=O)C1=C(C)Nc2ncnn2C1c1cccn1C (configuration not stated) | nt | 0% | i | 0% | nt | i
O=C(NCCCN1CCOCC1)c1ccc2c(c1)N(Cc1cccc(Cl)c1)C(=O)CS2 | -22% | 16µM* | i | ? | -18% | i
FC(F)(F)c1cccc(CC2CN(Cc3ccccc3)Cc3ccccc3N2c2cc(Cl)cc(Cl)c2)c1 (configuration not stated) | 13% | -22% | i | -19% | 16% | i
Cc1ccccc1-c1nc(Nc2ccncc2)c2ccccc2n1 | nt | -18% | nt | -6% | nt | nt
Cc1ncc2c(n1)-c1cc(F)ccc1SC2 | 13% | 1% | i | -5% | 13% | i
Cc1ccc(-c2nc(-c3cc4c([nH]c3=O)CC(C)(C)CC4=O)sc2C)cc1 | nt | ? | i | ? | nt | i
C#CCOCCOCCOCCNc1nc(N2CCN(C(=O)CCCCCCCCCCNC(=O)Cn3cc(C[C@@H](C)O)nn3)CC2)nc(N2CCN(C(=O)CCCCCCCCCCNC(=O)[C@@H](CCSC)n3cc(CCO)nn3)CC2)n1 | ? | 10µM* | i | ? | 21µM* | i
SMILES | HT1080NT lethal | DT40 TDP1 no CPT | KB-V1 MDR tox | DT40 TDP1 CPT | HT1080 IDH1KD tx | KB-3-1 cytotox
Cc1nn(-c2ccccc2)c(OC(=O)C(C)C)c1Sc1ccccc1 | nt | ? | nt | -17% | nt | nt
COc1ccccc1C1CN(CCNC(=O)c2ccc3c(c2)OCCO3)Cc2ccccc2O1 (configuration not stated) | nt | ? | nt | 12%[9.04 µM] | nt | nt
COc1cc(/C=C/C(=O)O)ccc1O | -1% | -2% | i | 10% | 5% | i
COc1ccc(CNS(=O)(=O)CCNC(=O)c2cccc(OC)c2)cc1 | 5% | 8% | 16µM* | 9% | 3% | i
COc1cccc(N2CCN(C(=O)c3ccc(CS(=O)c4ccccc4Cl)o3)CC2)c1 (configuration not stated) | ? | 0.0052µM* | i | 0.029µM* | 0.0082µM* | 0.0082µM*
Cn1nc(C(F)(F)F)c(C#N)c1N1CCN(c2ccc(F)cc2)CC1 | -7% | 21µM* | ? | ? | -11% | ?
Cc1ccc(-c2noc(CC(=O)c3ccc([N+](=O)[O-])cc3)n2)cc1 | 0% | ? | 16µM* | ? | 0% | i
O=C(/C=C/c1ccccc1)Nc1nc2n(n1)C(c1ccc(F)cc1)C=C(c1ccccc1)N2 (configuration not stated) | nt | 8.2µM* | i | 7.3µM* | nt | i
Cc1cc(C)cc(-n2c(SCC(=O)Nc3ccccc3)nc3c(oc4ccccc43)c2=O)c1 | nt | ? | i | 15µM* | nt | i
Cn1c(=O)c2cc(NC(=S)NC3CCCCC3)ccc2n1Cc1ccc(Cl)cc1 | -26% | 23µM* | i | ? | -18% | i
